From PubChem BioAssay AID1159580 (chemical genetic matrix, 2015)
“And” between values parts separate entries of the source, which are not always exact repeats. Identical values can stand only once. Screen size: about 5,500 compounds; about 2,000 (36%) were called active. Inconclusive results (about 18%) are left out. No stated cut-off is given here; in the data, active means normalized growth mostly below about 0.91 (no sharp cut-off); inconclusive means no clear call, values can overlap the other calls; inactive means mostly above about 0.92. Some of the results follow.

Test: chemical genetic growth profiling, strain panel (AID 1159580);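 further: tested at 20 µM; growth read once vehicle control cultures reached saturation at 30 °C; 1 = growth at the plate median or of vehicle wells; lower values mean less growth of the strain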
Conditions: S. cerevisiae deletion strains, growth OD

Measured: normalized growth

Cc1cc(O)c2c(c1O)C(=O)c1c(O)cc(C)c(O)c1C2=O
inactive: locus YAL013W, strain DEP1, hits give low values 0.982 | locus YAL021C, strain ccr4, hits give low values 0.948 | locus YAL026C, strain drs2, hits give low values 0.969 | locus YAL030W, strain snc1, hits give low values 0.951 | locus YBL061C, strain skt5, hits give low values 0.968 | locus YBR009C, strain hhf1, hits give low values 0.97 | locus YBR021W, strain FUR4, hits give low values 1.12 | locus YBR023C, strain chs3, hits give low values 0.983 | locus YBR171W, strain sec66, hits give low values 0.948 | locus YBR229C, strain ROT2, hits give low values 0.969 | locus YBR231C, strain swc5, hits give low values 0.974 | locus YBR279W, strain paf1, hits give low values 0.989 | locus YCL011C, strain gbp2, hits give low values 0.939 | locus YCL016C, strain dcc1, hits give low values 0.978 | locus YCL029C, strain bik1, hits give low values 0.988 | locus YCL061C, strain MRC1, hits give low values 0.978 | locus YCL069W, strain vba3, hits give low values 0.966 | locus YCR088W, strain abp1, hits give low values 0.98 | locus YDL005C, strain med2, hits give low values 0.971 | locus YDL035C, strain GPR1, hits give low values 0.975 | locus YDL040C, strain nat1, hits give low values 0.991 | locus YDL074C, strain BRE1, hits give low values 1 | locus YDL101C, strain DUN1, hits give low values 0.947 | locus YDL134C, strain PPH21, hits give low values 0.967 | locus YDL185W, strain tfp1, hits give low values 0.979 | locus YDL192W, strain arf1, hits give low values 0.987 | locus YDR001C, strain nth1, hits give low values 0.952 | locus YDR069C, strain doa4, hits give low values 0.942 | locus YDR101C, strain arx1, hits give low values 0.993 | locus YDR137W, strain rgp1, hits give low values 0.877 | locus YDR150W, strain NUM1, hits give low values 0.989 | locus YDR159W, strain sac3, hits give low values 0.973 | locus YDR162C, strain NBP2, hits give low values 0.921 | locus YDR195W, strain ref2 1.04 | locus YDR297W, strain sur2, hits give low values 0.973 | locus YDR318W, strain mcm21, hits give low values 0.985 | locus YDR334W, strain swr1, hits give low values 0.921 | locus YDR335W, strain msn5, hits give low values 0.961 | locus YDR388W, hits give low values 0.986 | locus YDR392W, strain spt3, hits give low values 0.858 | locus YDR502C, strain sam2, hits give low values 1 | locus YEL003W, strain gim4, hits give low values 0.956 | locus YEL037C, strain rad23, hits give low values 0.972 | locus YEL061C, strain CIN8 (second series), hits give low values 0.97 | locus YEL061C, strain CIN8, hits give low values 0.97 | locus YER015W, strain faa2, hits give low values 0.95 | locus YER016W, strain bim1, hits give low values 0.979 | locus YER110C, hits give low values 0.992 | locus YER111C, strain swi4, hits give low values 0.963 | locus YER155C, strain BEM2 (second series), hits give low values 0.946 | locus YER155C, strain BEM2, hits give low values 0.996 | locus YER167W, strain BCK2, hits give low values 1.01 | locus YFR010W, strain ubp6, hits give low values 0.942 | locus YGL078C, strain dbp3, hits give low values 0.993 | locus YGL086W, strain mad1, hits give low values 0.981 | locus YGL167C, strain pmr1, hits give low values 0.977 | locus YGL173C, strain kem1, hits give low values 0.946 | locus YGL227W, strain vid30, hits give low values 0.983 | locus YGL240W, strain doc1, hits give low values 0.962 | locus YGL248W, strain PDE1, hits give low values 0.945 | locus YGL253W, strain hxk2, hits give low values 0.985 | locus YGR078C, strain PAC10, hits give low values 0.983 | locus YGR135W, strain pre9, hits give low values 0.988 | locus YGR229C, strain SMI1, hits give low values 0.992 | locus YGR252W, strain gcn5, hits give low values 1.16 | locus YHR013C, strain ard1, hits give low values 0.957 | locus YHR027C, strain rpn1, hits give low values 0.951 | locus YHR030C, strain SLT2, hits give low values 0.964 and 0.996 | locus YHR079C, strain IRE1 (second series), hits give low values 0.985 | locus YHR079C, strain IRE1, hits give low values 1 | locus YHR094C, strain hxt1, hits give low values 0.995 | locus YHR129C, strain ARP1, hits give low values 0.963 | locus YHR142W, strain chs7, hits give low values 0.964 | locus YHR200W, strain rpn10, hits give low values 0.994 | locus YIL066C, strain RNR3, hits give low values 0.939 | locus YIL073C, strain SPO22, hits give low values 1.3 | locus YIL125W, strain kgd1, hits give low values 1 | locus YIR030C, strain dcg1, hits give low values 0.997 | locus YJL092W, strain hpr5, hits give low values 0.965 | locus YJL095W, strain BCK1 (second series), hits give low values 0.974 | locus YJL095W, strain BCK1, hits give low values 0.893 and 0.997 | locus YJL115W, strain asf1, hits give low values 0.938 | locus YJL129C, strain trk1, hits give low values 0.891 | locus YJL134W, strain LCB3, hits give low values 0.977 | locus YJL154C, strain vps35, hits give low values 0.971 | locus YJL164C, strain tpk1, hits give low values 0.971 | locus YJL166W, strain qcr8, hits give low values 0.978 | locus YJL168C, strain set2, hits give low values 0.969 | locus YJL187C, strain SWE1 (second series), hits give low values 0.903 | locus YJL187C, strain SWE1, hits give low values 0.968 | locus YJR043C, strain POL32, hits give low values 1.02 | locus YJR066W, strain TOR1, hits give low values 0.926
